Measured values from PubChem BioAssay (NCATS).
Results filed as inconclusive are left out. Values without a mark were called inactive. Calls of active or inactive are those of the source. Calls follow the shape of the dose curve; as a rule, active = well fitted cell-killing curve with a large enough effect; inconclusive = small, poorly fitted or top-dose-only effect, or effect the other way; inactive = no such curve, though single readings can be large or run the other way.

experiment: Viability qHTS for spleen associated tyrosine kinase inhibitor (SYKi) naive MV4-11 cells (AID 1963823); details: MV4-11 AML viability, CellTiter-Glo luminescence, 72 h; series mostly up to 45 µM; viability (% of control): at the top concentration; also: nearly all actives have a fitted effect of over 40% in size
How it was run: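 Read-out: CellTiter-Glo luminescence. Exposure: 72 hr, 37 C, 5% CO2, 95% humidity. Cells: MV4-11 without SYK inhibitor history, 500/well, qHTS format.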
Potency is read from the fitted curve at half-maximal effect.

Compound | Potency | viability (% of control)
C=C1C(=O)O[C@H]2C[C@@H](C)[C@@H]3CCC(=O)[C@@]3(C)C[C@H]12 | 4.11 µM (active) | –
CCCC(=O)Nc1cccc(NC(=O)c2ccccc2Br)c1 | – | 85%
CC(C)=CC/C=C(/C)[C@H]1CC[C@]2(C)[C@@H]1[C@H](O)CC1[C@@]3(C)CC[C@H](O)C(C)(C)[C@@H]3[C@@H](O[C@@H]3O[C@H](CO)[C@@H](O)[C@H](O)[C@H]3O[C@@H]3O[C@@H](C)[C@H](O)[C@@H](O)[C@H]3O)C[C@]12C (stereo not given in full) | – | 78.8% [at 17.3 µM]
OC1(CN2CCC(COc3noc4cccc(O[C@@H]5CCOC5)c34)CC2)CCOCC1 | – | 56%
CCC(C)(O)C(O)C(=O)OCc1ccc(O[C@@H]2O[C@H](CO)[C@@H](O)[C@H](O)[C@H]2O)c(OC)c1 (stereo not given in full) | – | 72.4% [at 17.3 µM]
CC(=O)O[C@@H]1CC[C@@]2(C)[C@H](CC[C@@H]3[C@@H]2C[C@H](OC(C)=O)[C@]2(C)[C@@H](C(C)=O)CC[C@@H]32)C1 | 8.2 µM (active) | –
O=C(O)C(O[C@@H]1O[C@H](CO[C@@H]2O[C@H](CO)[C@@H](O)[C@H](O)[C@H]2O)[C@@H](O)[C@H](O)[C@H]1O)c1ccccc1 (stereo not given in full) | – | 91% [at 17.3 µM]
C[C@@H]1CC2OC(=O)C3=C2C(CCC3O)[C@@]12C[C@@H](c1ccoc1)OC2=O (stereo not given in full) | – | 72.3%
CC(C)(O)c1ccc2c(c1)C(O)C[C@H]1[C@](C)(C(=O)O)CCC[C@]21C (stereo not given in full) | – | 91.3%
N#Cc1ccc2[nH]cc(CCCCN3CCN(c4ccc5oc(C(N)=O)cc5c4)CC3)c2c1 | 11.6 µM (active) | –
Cc1cc2nc(NCCCO)n(CC(=O)c3cc(C(C)(C)C)c(O)c(C(C)(C)C)c3)c2cc1C | 8.2 µM (active) | –
CC1(C)[C@@H](O)CC[C@]2(C)[C@H]3CC=C4[C@@H]5C[C@](C)(C(=O)O)CC[C@]5(C)CC[C@@]4(C)[C@]3(C)CC[C@@H]12 | – | 110%
C[C@@H]1O[C@@H](O[C@@H]2[C@@H](O)[C@H](O[C@H]3[C@H](O[C@H]4CC[C@@]5(C)C(CC[C@]6(C)C5CC=C5[C@@H]7CC(C)(C)CC[C@]7(C(=O)O[C@@H]7O[C@H](CO)[C@@H](O)[C@H](O)[C@H]7O)CC[C@]56C)C4(C)C)O[C@H](C(=O)O)[C@@H](O)[C@@H]3O)OC[C@H]2O)[C@H](O)[C@H](O)[C@H]1O (stereo not given in full) | – | 62.1% [at 9.25 µM]
C/C=C/C1=CC2=C(CO1)C(=O)C(C)(OC(=O)c1c(C)cc(O)cc1OC)C(O)C2 (stereo not given) | 5.7 µM (active) | –
O=C(NCc1nc2ccccc2c(=O)n1-c1ccc(F)cc1)Nc1ccc(Cl)c(C(F)(F)F)c1 | 23.1 µM (active) | –
O=C(O)Cc1nn(Cc2nc3cc(C(F)(F)F)ccc3s2)c(=O)c2nccnc12 | – | 8.49%
CC(=O)N[C@H](Cc1ccc2ccccc2c1)C(=O)N[C@H](Cc1ccc(Cl)cc1)C(=O)N[C@H](Cc1cccnc1)C(=O)N[C@@H](CO)C(=O)N[C@@H](Cc1ccc(O)cc1)C(=O)N[C@H](CCCNC(N)=O)C(=O)N[C@@H](CC(C)C)C(=O)N[C@@H](CCCN=C(N)N)C(=O)N1CCC[C@H]1C(=O)N[C@H](C)C(N)=O | – | 106% [at 17.3 µM]
O=C(c1ccc(-c2ccc(Cl)cc2)o1)N(Cc1ccccn1)c1ccc(N2CCNCC2)cc1 | 13 µM (active) | –
CC1(C)C2CCC(CO[C@@H]3O[C@H](CO[C@@H]4OC[C@](O)(CO)[C@H]4O)[C@@H](O)[C@H](O)[C@H]3O)C1C2 (stereo not given in full) | – | 83% [at 17.3 µM]
CC(=O)N[C@H]1[C@H](O[C@H]2CC[C@@]3(C)C(CC[C@]4(C)C3CC=C3C5CC(C)(C)CC[C@]5(C(=O)O)[C@H](O)C[C@]34C)C2(C)C)O[C@H](CO[C@@H]2OC[C@H](O)[C@H](O)[C@H]2O[C@@H]2OC[C@@H](O)[C@H](O)[C@H]2O)[C@@H](O)[C@@H]1O (stereo not given in full) | – | 83.2% [at 9.25 µM]

Compound | Potency | viability (% of control)
C=CC(=O)Nc1cc(Nc2ncc(Cl)c(-c3c[nH]c4ccccc34)n2)c(OC)cc1N(C)CCN(C)C | 0.058 µM (active) | –
C=C1C(=O)O[C@@H]2[C@H]3C(C)=CC(=O)C3=C(C)[C@@H](OC(=O)/C(C)=C\C)[C@H](O)[C@@H]12 | 3.21 µM (active) | –
CC1(C)CC[C@]2(C(=O)O[C@@H]3O[C@H](CO[C@@H]4O[C@H](CO)[C@@H](O)[C@H](O)[C@H]4O)[C@@H](O)[C@H](O[C@@H]4O[C@H](CO)[C@@H](O)[C@H](O)[C@H]4O)[C@H]3O)[C@H](O)C[C@]3(C)C(=CCC4[C@@]5(C)CC[C@H](O[C@@H]6OC[C@@H](O)[C@H](O)[C@H]6O)[C@@](C)(C(=O)O)C5CC[C@]43C)[C@@H]2C1 (stereo not given in full) | – | 67.4% [at 9.25 µM]
NC(=O)[C@H](O[C@@H]1O[C@H](CO)[C@@H](O)[C@H](O)[C@H]1O)c1ccccc1 | – | 80.5%
CC(=O)C12OC(C)(C)OC1CC1C3CCC4=CC(=O)C=CC4(C)C3(F)C(O)CC12C (stereo not given) | – | 121%
NCCCC[C@H](NC(=O)[C@@H]1Cc2ccccc2CN1C(=O)CCC(=O)c1ccccc1)C(=O)NCC(c1ccccc1)c1ccccc1 | 20.6 µM (active) | –
O=C1NC2CCc3nc4ccccc4c(=O)n3C2=Nc2ccccc21 (stereo not given) | – | 68.6%
CC1OC(OC2CCC3(C)C(CCC4(C)C3CC=C3C5CC(C)(C)CCC5(C(=O)OC5OC(CO)C(O)C(O)C5O)CCC34C(=O)O)C2(C)C)C(O)C(O)C1O (stereo not given) | – | 73.6% [at 17.3 µM]
Nc1nc(NC2CC2)cc(-c2cccc(Cl)c2Cl)n1 | 10.3 µM (active) | –
CC1OC(OC2C(C)OC(OC3C(OC(=O)/C=C/c4ccc(O)cc4)C(CO)OC(OC4(COC(=O)/C=C/c5ccc(O)cc5)OC(CO)C(O)C4O)C3OC3OCC(O)(CO)C3O)C(O)C2O)C(O)C(O)C1O (stereo not given) | – | 86.5% [at 9.25 µM]
COc1cc(C(=O)OC[C@H]2O[C@H](O[C@@]3(CO)O[C@@H](CO)[C@H](O)[C@H]3O)[C@H](O)[C@@H](O)[C@@H]2O)ccc1O | – | 79.7% [at 17.3 µM]
CC1(C)S[C@@H]2[C@H](NC(=O)[C@H](N)c3ccc(O)cc3)C(=O)N2[C@H]1C(=O)O | – | 87.5%
CC(C)C(C(=O)N(C)C(C)C(N)=O)N(C)C(=O)C1CCCN1C(=O)/C=C/C=C/C(O)C(C)O (stereo not given) | – | 79% [at 17.3 µM]
C=C1OC2CC(C(=O)O)C=CC2NC1=O (stereo not given) | – | 61.3%
COC(=O)C1=CO[C@@H](O[C@@H]2O[C@H](CO)[C@@H](O)[C@H](O)[C@H]2O)[C@@H]2[C@@H](CO)[C@@H](O)C(O)[C@H]12 (stereo not given in full) | – | 87.7% [at 17.3 µM]
C[C@H](NC(c1cccc2[nH]c(=O)c(=O)[nH]c12)P(=O)(O)O)c1ccc(Br)cc1 (stereo not given in full) | – | 103%
CCOC(=O)C1=C(N)Oc2ccc(Cl)cc2C1C(C#N)C(=O)OCC (stereo not given) | – | 76.7%
CC/C=C\CCO[C@@H]1O[C@H](CO[C@@H]2OC[C@H](O)[C@H](O)[C@H]2O)[C@@H](O)[C@H](O)[C@H]1O | – | 84.2%
CCCCCCCCCCOCC(O)CN (stereo not given) | 23.7 µM (active) | –
CC(=O)c1c(C)cc(O[C@@H]2O[C@H](CO)[C@@H](O)[C@H](O)[C@H]2O)cc1O | – | 73.9%
